Here are results for eleven compounds from ChEMBL document CHEMBL3988442, “University of Dundee, Small-Polar-MMV Screening Library” (2021).

What all share (set-up): scale not given: direction of the effect not stated beside the values
Test [1] has as its target Protein translocase subunit SecA (Escherichia coli (strain K12)) (UniProt P10408). Nature of the test: Assay to Identify E. coli SecA ATPase Inhibitors. The format is functional. The note with it: 30 µM.
The target in test [2] is T1, Ubiquitin-activating enzyme e1, putative (Leishmania donovani (strain BPK282A1)) (UniProt E9BSI1).
T1 sequence (whole entry): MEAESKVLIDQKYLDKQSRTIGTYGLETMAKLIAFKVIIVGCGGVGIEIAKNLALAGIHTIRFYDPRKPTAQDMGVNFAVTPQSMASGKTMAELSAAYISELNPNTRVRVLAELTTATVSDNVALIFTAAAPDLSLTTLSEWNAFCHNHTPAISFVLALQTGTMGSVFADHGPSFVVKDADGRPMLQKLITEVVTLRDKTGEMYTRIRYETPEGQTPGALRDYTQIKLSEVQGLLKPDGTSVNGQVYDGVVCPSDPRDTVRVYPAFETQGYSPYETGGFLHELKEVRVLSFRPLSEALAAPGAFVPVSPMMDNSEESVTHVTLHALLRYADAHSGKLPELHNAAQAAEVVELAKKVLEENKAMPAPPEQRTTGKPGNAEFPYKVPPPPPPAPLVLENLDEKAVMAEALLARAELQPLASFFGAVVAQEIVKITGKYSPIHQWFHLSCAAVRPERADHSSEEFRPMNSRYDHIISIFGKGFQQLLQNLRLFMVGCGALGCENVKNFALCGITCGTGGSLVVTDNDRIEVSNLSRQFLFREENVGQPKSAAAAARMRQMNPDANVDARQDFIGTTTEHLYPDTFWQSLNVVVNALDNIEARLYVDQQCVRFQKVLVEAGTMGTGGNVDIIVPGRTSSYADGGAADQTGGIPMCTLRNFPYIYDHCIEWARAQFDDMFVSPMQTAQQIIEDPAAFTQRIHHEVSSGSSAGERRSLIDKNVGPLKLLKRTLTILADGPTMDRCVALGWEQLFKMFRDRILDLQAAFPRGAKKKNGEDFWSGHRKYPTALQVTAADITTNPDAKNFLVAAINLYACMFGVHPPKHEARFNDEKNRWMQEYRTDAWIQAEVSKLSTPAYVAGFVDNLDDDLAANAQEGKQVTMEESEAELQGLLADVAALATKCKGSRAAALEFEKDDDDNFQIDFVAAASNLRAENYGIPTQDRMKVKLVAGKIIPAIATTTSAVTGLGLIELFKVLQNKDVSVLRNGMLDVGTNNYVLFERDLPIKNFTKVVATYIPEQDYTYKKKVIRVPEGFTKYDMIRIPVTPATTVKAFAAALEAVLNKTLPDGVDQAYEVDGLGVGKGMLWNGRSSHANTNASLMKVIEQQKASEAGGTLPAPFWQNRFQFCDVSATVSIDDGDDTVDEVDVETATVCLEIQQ
Nature of the test: Leishmania donovani Ubiquitin Activating Enzyme (LdE1). The format is functional. The conditions noted are these: 30 µM.

For test [3], the target named is AMP-activated protein kinase, AMPK (Homo sapiens) (UniProt P54646+O43741+P54619+Q9UGJ0+Q9Y478+Q13131+Q9UGI9). The test can be described thus: AMP-dependent Kinase enzyme assay. An in vitro enzyme assay that detects ADP turnover that is directly proportional to AMPK activity. This uses naive AMPK that is activated during the assay with MK-8722. Format: functional. The conditions noted are these: 30 µM.

In test [4] the target is Sialic acid-binding Ig-like lectin 9 (Homo sapiens) (UniProt Q9Y336). Nature of the test: Hs-Siglec9 ALPHAscreen SOP 20170721. The note with it: 10 µM. On the technique in general: In Alpha technology, singlet oxygen from a donor bead excites a nearby acceptor bead.
Sequence of Sialic acid-binding Ig-like lectin 9 (Homo sapiens) (Q9Y336 whole entry): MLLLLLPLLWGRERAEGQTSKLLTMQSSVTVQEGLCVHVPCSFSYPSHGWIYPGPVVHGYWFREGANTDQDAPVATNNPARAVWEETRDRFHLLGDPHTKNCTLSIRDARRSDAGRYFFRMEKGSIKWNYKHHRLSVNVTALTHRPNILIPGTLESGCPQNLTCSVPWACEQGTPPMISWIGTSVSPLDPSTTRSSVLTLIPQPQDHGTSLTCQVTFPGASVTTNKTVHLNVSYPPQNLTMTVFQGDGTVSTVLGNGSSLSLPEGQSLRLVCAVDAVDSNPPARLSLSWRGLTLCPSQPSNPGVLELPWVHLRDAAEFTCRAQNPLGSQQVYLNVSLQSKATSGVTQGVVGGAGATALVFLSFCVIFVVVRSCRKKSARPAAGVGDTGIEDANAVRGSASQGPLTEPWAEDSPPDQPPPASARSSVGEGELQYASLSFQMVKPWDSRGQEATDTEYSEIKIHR
In the next test the test system is Trypanosoma cruzi. The test can be described thus: Trypanosoma cruzi phosphomannomutase and mannose-1-phosphate guanylyltransferase assay. Format: functional. The note with it: 10 µM.
For test [5], the target named is T2, Arginase-2, mitochondrial (Homo sapiens) (UniProt P78540).
T2 sequence (whole entry): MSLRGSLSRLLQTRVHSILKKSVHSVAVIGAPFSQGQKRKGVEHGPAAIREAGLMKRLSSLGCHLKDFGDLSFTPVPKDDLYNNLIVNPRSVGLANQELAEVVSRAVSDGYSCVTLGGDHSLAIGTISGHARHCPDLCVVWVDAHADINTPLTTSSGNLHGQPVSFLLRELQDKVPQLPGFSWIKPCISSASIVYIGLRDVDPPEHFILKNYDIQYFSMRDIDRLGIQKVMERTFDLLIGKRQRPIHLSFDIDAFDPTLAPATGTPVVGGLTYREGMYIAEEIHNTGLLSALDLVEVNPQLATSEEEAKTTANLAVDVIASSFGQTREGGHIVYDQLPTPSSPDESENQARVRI
The test can be described thus: in vitro enzyme assay to detect the production of urea directly proportional to the activity of Arginase II. Note: in the data most compounds retested in dose-response had high values. Format: functional. The note with it: 33.3 µM.

Test [6] has as its target T3, Proteasome subunit beta (Trypanosoma cruzi) (UniProt O96673).
T3 sequence (whole entry): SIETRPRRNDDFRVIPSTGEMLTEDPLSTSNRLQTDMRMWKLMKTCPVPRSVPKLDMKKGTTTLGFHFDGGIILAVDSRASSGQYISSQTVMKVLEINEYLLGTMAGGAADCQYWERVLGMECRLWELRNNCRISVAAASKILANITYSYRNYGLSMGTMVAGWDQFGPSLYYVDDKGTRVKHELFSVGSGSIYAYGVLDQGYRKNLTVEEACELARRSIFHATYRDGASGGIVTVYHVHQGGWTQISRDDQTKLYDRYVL
The test can be described thus: Trypanosoma cruzi proteasome chymotrypsin-like activity (TcProtChymo) assay. Note: in the data most compounds retested in dose-response had high values. Format: functional. The note with it: 9.37 µM.

Another test is filed under the species Homo sapiens. Nature of the test: To identify inhibition of the IFN signalling (Jak-Stat) pathway via expression of an eGFP reporter gene under the control of an IFN-stimulated response element (ISRE) containing MxA promoter. The conditions noted are these: 30 µM. Format: functional. A general note: A reporter such as luciferase makes a cellular process visible.

In test [7] the target is T4, Tyrosyl-tRNA synthetase, putative (Trypanosoma cruzi (strain CL Brener)) (UniProt Q4DSP6).
T4 sequence (whole entry): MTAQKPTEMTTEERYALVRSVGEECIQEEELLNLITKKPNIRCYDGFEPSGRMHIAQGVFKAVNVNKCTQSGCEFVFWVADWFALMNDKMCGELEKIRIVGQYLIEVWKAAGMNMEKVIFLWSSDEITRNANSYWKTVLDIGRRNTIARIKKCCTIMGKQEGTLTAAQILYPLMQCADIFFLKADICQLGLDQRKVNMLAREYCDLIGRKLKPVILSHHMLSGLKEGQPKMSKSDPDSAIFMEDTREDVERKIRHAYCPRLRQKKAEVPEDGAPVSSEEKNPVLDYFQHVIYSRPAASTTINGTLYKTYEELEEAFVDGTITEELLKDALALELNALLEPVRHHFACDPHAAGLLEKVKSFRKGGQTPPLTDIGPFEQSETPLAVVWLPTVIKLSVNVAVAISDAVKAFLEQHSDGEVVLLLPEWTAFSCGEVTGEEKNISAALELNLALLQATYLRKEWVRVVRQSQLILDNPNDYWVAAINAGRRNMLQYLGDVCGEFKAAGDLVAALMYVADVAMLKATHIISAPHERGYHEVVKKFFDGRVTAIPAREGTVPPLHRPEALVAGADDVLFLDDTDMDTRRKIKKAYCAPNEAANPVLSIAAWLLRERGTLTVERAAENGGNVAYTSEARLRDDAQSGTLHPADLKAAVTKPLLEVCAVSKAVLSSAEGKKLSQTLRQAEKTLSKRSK
Nature of the test: Trypanosoma cruzi tyrosyl tRNA synthetase (TcYRS) _High Tyrosine SOP. Note: in the data most compounds retested in dose-response had high values. The format is functional. The conditions noted are these: 30 µM.

Test [8] deals with T4, Tyrosyl-tRNA synthetase, putative (Trypanosoma cruzi (strain CL Brener)). Nature of the test: Trypanosoma cruzi tyrosyl tRNA synthetase (TcYRS) SOP. The conditions noted are these: 30 µM. Format: functional.
The target in test [9] is Chromo domain-containing protein 1 (Saccharomyces cerevisiae (strain ATCC 204508 / S288c) (Baker's yeast)) (UniProt P32657). The test can be described thus: ScCHD-1 Enzyme Inhibition Assay. Note: in the data most compounds retested in dose-response had high values. The note with it: 30 µM. Format: functional.
Sequence of Chromo domain-containing protein 1 (Saccharomyces cerevisiae (strain ATCC 204508 / S288c) (Baker's yeast)) (P32657 whole entry, the tested form may be a part): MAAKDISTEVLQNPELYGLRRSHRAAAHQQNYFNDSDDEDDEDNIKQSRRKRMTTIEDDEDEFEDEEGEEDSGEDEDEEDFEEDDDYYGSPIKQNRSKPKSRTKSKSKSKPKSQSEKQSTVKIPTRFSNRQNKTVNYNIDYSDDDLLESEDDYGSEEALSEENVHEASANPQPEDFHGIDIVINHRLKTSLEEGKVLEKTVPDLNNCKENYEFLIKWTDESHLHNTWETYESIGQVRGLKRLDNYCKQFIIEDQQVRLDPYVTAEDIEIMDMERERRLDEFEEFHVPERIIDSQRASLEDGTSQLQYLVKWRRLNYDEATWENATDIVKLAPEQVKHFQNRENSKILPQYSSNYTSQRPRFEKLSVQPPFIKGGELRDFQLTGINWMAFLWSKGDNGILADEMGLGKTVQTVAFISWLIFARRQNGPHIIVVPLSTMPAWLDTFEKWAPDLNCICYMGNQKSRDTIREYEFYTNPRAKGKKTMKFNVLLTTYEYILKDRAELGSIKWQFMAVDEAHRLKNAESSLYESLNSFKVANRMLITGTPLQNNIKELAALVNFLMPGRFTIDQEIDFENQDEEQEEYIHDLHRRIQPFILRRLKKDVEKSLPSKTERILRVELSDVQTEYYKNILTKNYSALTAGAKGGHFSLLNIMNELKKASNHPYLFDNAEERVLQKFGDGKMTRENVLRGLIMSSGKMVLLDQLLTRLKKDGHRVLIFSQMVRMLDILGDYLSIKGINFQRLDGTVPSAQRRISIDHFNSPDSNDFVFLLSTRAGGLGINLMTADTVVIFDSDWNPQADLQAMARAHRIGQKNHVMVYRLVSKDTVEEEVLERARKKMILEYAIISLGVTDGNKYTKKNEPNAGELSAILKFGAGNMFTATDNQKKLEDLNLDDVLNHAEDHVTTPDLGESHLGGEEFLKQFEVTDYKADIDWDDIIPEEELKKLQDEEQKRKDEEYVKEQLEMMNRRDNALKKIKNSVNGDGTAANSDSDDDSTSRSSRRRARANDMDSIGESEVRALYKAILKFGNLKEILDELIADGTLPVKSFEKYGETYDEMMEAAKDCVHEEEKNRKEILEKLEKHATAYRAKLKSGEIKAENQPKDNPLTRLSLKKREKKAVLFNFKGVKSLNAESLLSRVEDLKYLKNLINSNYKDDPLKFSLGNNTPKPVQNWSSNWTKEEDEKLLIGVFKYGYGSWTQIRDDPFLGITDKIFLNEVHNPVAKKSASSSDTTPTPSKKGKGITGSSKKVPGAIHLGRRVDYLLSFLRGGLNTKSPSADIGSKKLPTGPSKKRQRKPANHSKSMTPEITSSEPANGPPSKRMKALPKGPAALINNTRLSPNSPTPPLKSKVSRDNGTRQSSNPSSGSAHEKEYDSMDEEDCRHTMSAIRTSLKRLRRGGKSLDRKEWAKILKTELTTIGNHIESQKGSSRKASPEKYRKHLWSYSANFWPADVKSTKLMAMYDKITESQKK

For some of these results: Entries with a potency or affinity are not part of this list.

Sequence of Protein translocase subunit SecA (Escherichia coli (strain K12)) (P10408 whole entry): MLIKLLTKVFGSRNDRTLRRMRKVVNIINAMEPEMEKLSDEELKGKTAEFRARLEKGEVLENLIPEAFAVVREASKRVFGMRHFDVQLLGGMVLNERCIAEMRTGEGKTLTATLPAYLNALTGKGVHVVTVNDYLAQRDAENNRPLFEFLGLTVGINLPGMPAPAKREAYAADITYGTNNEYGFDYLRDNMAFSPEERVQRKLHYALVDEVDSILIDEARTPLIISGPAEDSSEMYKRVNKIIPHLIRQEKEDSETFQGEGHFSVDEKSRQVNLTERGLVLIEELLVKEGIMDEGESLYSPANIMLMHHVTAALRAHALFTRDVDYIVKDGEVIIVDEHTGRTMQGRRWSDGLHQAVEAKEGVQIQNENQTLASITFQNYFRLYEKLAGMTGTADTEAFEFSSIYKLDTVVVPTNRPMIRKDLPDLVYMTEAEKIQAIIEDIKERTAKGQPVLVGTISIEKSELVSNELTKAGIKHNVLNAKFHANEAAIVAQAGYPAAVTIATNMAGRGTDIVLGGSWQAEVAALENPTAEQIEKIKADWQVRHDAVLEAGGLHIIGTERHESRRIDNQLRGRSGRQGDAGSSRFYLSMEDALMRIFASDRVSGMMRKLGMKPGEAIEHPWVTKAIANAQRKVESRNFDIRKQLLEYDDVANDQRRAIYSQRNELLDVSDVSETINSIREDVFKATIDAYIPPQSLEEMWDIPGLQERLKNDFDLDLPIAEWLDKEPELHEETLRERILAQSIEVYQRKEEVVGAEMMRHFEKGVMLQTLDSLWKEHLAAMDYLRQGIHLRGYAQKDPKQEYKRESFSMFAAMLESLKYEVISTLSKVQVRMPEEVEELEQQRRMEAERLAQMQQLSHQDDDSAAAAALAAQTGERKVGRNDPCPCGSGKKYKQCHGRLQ

Turning to `CC(C)c1nnc2n1CCN(C(=O)c1ccc(OCC(N)=O)cc1)C2`, the Percent Effect in test [1] was -8.09%; in test [2], 18.2%; in test [3], -2.69%; in [4] it was -4.74%; in the test with Trypanosoma cruzi, 4.41%; in test [5], -1.9%. In addition, the Percent Effect in test [6] is 9.62%; in the test filed under Homo sapiens, 4.02%; in test [7], 6.67%; in [8] it was 11.8%; in [9], -16.8%.
Regarding `COCC1CCN(C(=O)c2cccc(S(=O)(=O)NC3CCCC3)c2)C1` (stereo unspecified), the Percent Effect in test [1] is 1.68%; in test [2], 16.2%; in [3], -0.427%; in [4], 10.5%; in the test with Trypanosoma cruzi it was 1.66%; in test [5], 10.2%. The Percent Effect in test [6] is 17.4%; in the test listed under Homo sapiens it was 13.5%; in [7], 5.38%; in [8], 21%; in test [9] it was -13.4%.
Consider `Nc1nc(C2CCN(C(=O)c3cncs3)CC2)cs1`, for which the Percent Effect in [1] was -7.01%; in test [2], 12.2%; in test [3], 9.81%; in [4], 5.35%; in the test with Trypanosoma cruzi it was 1.38%; in test [5] it was 0.232%. Further, the Percent Effect in [6] is 3.59%; in the test listed under Homo sapiens it was -3.51%; in test [7] it was 3.23%; in test [8] it was 11.7%; in [9] it was -8.22%.
`CC(Cc1ccco1)NC(=O)Nc1ccc(S(C)(=O)=O)nc1` (stereo unspecified): the Percent Effect was -4.47% in [1]; 18.4% in test [2]; -6.45% in test [3]; -1.24% in [4]; 4.13% in the test on Trypanosoma cruzi; -0.383% in test [5]. Besides, the Percent Effect in [6] is 9.52%; in the test listed under Homo sapiens it was 21.8%; in test [7] it was 9.31%; in test [8] it was 19.5%; in test [9], -12.4%.
In the case of `Cc1n[nH]c(C)c1NC(=O)CN1CCOC(Cn2cccn2)C1` (stereo unspecified), the Percent Effect in test [1] is -4.71%; in test [2], 2.6%; in test [3], 7.29%; in [4], -4.25%; in the test on Trypanosoma cruzi it was 6.95%; in test [5] it was -4%. The Percent Effect was 8.16% in [6]; 10.5% in the test filed under Homo sapiens; 3.81% in [7]; 9.41% in test [8]; -16.3% in test [9].
`Cc1cccc(C)c1NC(=O)CCNC(=O)c1ccoc1`: the Percent Effect in test [1] is -3.75%; in test [2] it was 18.2%; in test [3] it was 5.22%; in [4], -2.96%; with Trypanosoma cruzi, 1.27%; in [5], 0.21%. Moreover, the Percent Effect in test [6] was 20.3%; in the test filed under Homo sapiens it was 16%; in test [7], 10.5%; in test [8], 14.1%; in test [9], -8.58%.
Turning to `CNC(=O)C1(c2cnccn2)CCCN1C(=O)c1ccn(C)n1` (stereo unspecified), the Percent Effect in [1] is -5.86%; in [2] it was 6.76%; in test [3] it was 3.23%; in [4], -2.02%; in the test on Trypanosoma cruzi, 0.593%; in test [5], -1.16%. Besides, the Percent Effect in test [6] was 1.4%; in the test filed under Homo sapiens, 7.86%; in [7] it was 4.3%; in [8], 74%; in test [9], -22%.
With `O=C(Nc1cc(F)ccc1OCC1CCCO1)c1ccccn1` (stereo unspecified), the Percent Effect in test [1] is -2.56%; in test [2] it was 2.6%; in test [3] it was 23.7%; in test [4], 12.2%; in the test on Trypanosoma cruzi, 3.04%; in test [5] it was 3.16%. In addition, the Percent Effect in test [6] was 0.242%; in the test listed under Homo sapiens, 2.47%; in test [7], 2.86%; in test [8] it was 9.41%; in test [9] it was -15.1%.
Turning to `O=S(=O)(C1CC1)N1C[C@H]2CCC[C@@]2(COc2ccccn2)C1`, the Percent Effect in test [1] was -0.747%; in [2] it was 14.7%; in test [3] it was 2.3%; in test [4] it was 3.09%; in the test with Trypanosoma cruzi it was -4.32%; in test [5] it was 5.81%. Moreover, the Percent Effect in [6] was 15.3%; in the test listed under Homo sapiens it was -6.25%; in [7], 3.17%; in test [8], 10.3%; in [9], -5.69%.
For the compound `O=S(=O)(c1cccs1)N1CC[C@H](O)[C@@H]1Cc1ccncc1`, the Percent Effect in [1] is -3.12%; in [2], 13.5%; in test [3], 9.88%; in test [4] it was -0.784%; in the test on Trypanosoma cruzi, -4.79%; in [5], 2.23%. Besides, the Percent Effect was 22.9% in test [6]; -0.0803% in the test filed under Homo sapiens; 4.32% in [7]; 12.8% in [8]; -1.7% in test [9].
In the case of `Cc1ccc(-c2nc(CN3CCOC(Cn4cccn4)C3)cs2)o1` (stereo unspecified), the Percent Effect is 0.91% in test [1]; 2.7% in test [2]; -3.73% in test [3]; 5.65% in test [4]; 7.14% in the test on Trypanosoma cruzi; 0.476% in test [5]. In addition, the Percent Effect worked out at 12.4% in [6]; 4.23% in the test filed under Homo sapiens; 2.65% in test [7]; 9.76% in test [8]; 0.401% in test [9].
